Consider nine compounds from PubChem BioAssay (NCI).

The nature of experiment [1]: NCI Yeast Anticancer Drug Screen. Data for the rad50 strain (AID 155).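 Further: 0% = growth of vehicle-only cultures of the same strain.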 The following applies: S. cerevisiae rad50 strain growth inhibition, stronger effect = higher value. Put shortly:
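Genetically altered yeast (DNA repair pathway); compound treatment; growth inhibition vs vehicle ctrl.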

The nature of experiment [2]: NCI Yeast Anticancer Drug Screen. Data for the mec2-1 strain (AID 157). The following applies: S. cerevisiae mec2-1 strain, stronger effect = higher value. The essentials:
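Using mec2-1 yeast: add compound, measure growth, express inhibition versus vehicle-treated cultures.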

The nature of experiment [3]: NCI Yeast Anticancer Drug Screen. Data for the sgs1 mgt1 strain (AID 161).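 Further: 0% = growth of cultures given vehicle only.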 The following applies: S. cerevisiae sgs1 mgt1 strain, stronger effect = higher value. The essentials: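 Growth of a repair-deficient yeast mutant was monitored after compound treatment and expressed as inhibition relative to vehicle-treated cultures.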
Experiment [4] in a line: NCI Yeast Anticancer Drug Screen. Data for the cln2 rad14 strain (AID 165).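 Further: 0% = growth equal to vehicle treated cultures.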 As to conditions: S. cerevisiae cln2 rad14 strain, stronger effect = higher value. Put shortly: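 Yeast strain cln2 rad14, bearing defects in cell cycle control and DNA repair, serves as the test system; values reflect growth inhibition compared with vehicle.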
Experiment [5] is described as follows: NCI Yeast Anticancer Drug Screen. Data for the bub3 strain (AID 167). As to conditions: S. cerevisiae bub3 mutant strain, stronger effect = higher value. The essentials: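 Yeast carrying a defined mutation is treated with each compound, and growth is compared with that of vehicle-exposed cells to give inhibition.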
A short description of experiment [6]: NCI Yeast Anticancer Drug Screen. Data for the mlh1 rad18 strain (AID 175). The following applies: S. cerevisiae mlh1 rad18 strain growth inhibition, stronger effect = higher value. The essentials: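 Steps: expose repair-defective yeast to compound; measure growth; express inhibition against vehicle-treated controls.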
Setting [7] is: at 5.0 µM (retest, dose inferred, filed as 0.5).
[8] abbreviates: at 50.0 µM (retest, dose inferred, filed as 5.0).

SMILES strings stand for the structures. This is part of a sample that, as a whole, favours compounds with a hit. Of some 79,000 tested, about 15% had one in any assay. Active and inactive are the calls of the source. No stated cut-off is given here; in the data, active means growth inhibition above about 70%; inactive means the rest.

Regarding `Oc1cccc(/C=C/c2ccncc2)c1`, the growth inhibition in experiment [1] (setting [7]) was 0% (inactive); in experiment [1] (setting [8]) it was 28% (inactive); in experiment [1] (at 50.0 µM), 75.1% (active); in experiment [2] (setting [7]), -4% (inactive); in experiment [2] (setting [8]), 13% (inactive); in experiment [2] (at 50.0 µM), 37.6% (inactive). Also, the growth inhibition in experiment [3] (setting [7]) was -3% (inactive); in experiment [3] (setting [8]), 25% (inactive); in experiment [3] (at 50.0 µM), 65.5% (inactive); in experiment [4] (setting [7]) it was -6% (inactive); in experiment [4] (setting [8]), 15% (inactive); in experiment [4] (at 50.0 µM), 25.9% (inactive). The growth inhibition in experiment [5] (setting [7]) is -6% (inactive); in experiment [5] (setting [8]) it was 22% (inactive); in experiment [5] (at 50.0 µM), 63.8% (inactive); in experiment [6] (setting [7]) it was -1% (inactive); in experiment [6] (setting [8]) it was 12% (inactive); in experiment [6] (at 50.0 µM), 65.5% (inactive).
Turning to `CN(C)CC1CCC2=C(C1=O)C(c1ccc(Cl)c(Cl)c1)C1=C(CCC(CN(C)C)C1=O)O2` (configuration not stated), the growth inhibition was 14% (inactive) in experiment [1] (setting [7]); 11% (inactive) in experiment [1] (setting [8]); 75.5% (active) in experiment [1] (at 50.0 µM); -4% (inactive) in experiment [2] (setting [7]); -13% (inactive) in experiment [2] (setting [8]); 49.9% (inactive) in experiment [2] (at 50.0 µM). Further, the growth inhibition was -5% (inactive) in experiment [3] (setting [7]); 19% (inactive) in experiment [3] (setting [8]); 47.6% (inactive) in experiment [3] (at 50.0 µM); 6% (inactive) in experiment [4] (setting [7]); -3% (inactive) in experiment [4] (setting [8]); -17.2% (inactive) in experiment [4] (at 50.0 µM). For the same compound, the growth inhibition is -5% (inactive) in experiment [5] (setting [7]); 2% (inactive) in experiment [5] (setting [8]); 3.75% (inactive) in experiment [5] (at 50.0 µM); 4% (inactive) in experiment [6] (setting [7]); 1% (inactive) in experiment [6] (setting [8]); 48.5% (inactive) in experiment [6] (at 50.0 µM).
Take `C=C(C)COc1ccccc1C(OCC)OCC`: the growth inhibition is 1% (inactive) in experiment [1] (setting [7]); 21% (inactive) in experiment [1] (setting [8]); 49.9% (inactive) in experiment [1] (at 50.0 µM); 7% (inactive) in experiment [2] (setting [7]); 19% (inactive) in experiment [2] (setting [8]); 14.9% (inactive) in experiment [2] (at 50.0 µM). Besides, the growth inhibition in experiment [3] (setting [7]) is 3% (inactive); in experiment [3] (setting [8]), 28% (inactive); in experiment [3] (at 50.0 µM), 29.1% (inactive); in experiment [4] (setting [7]), -1% (inactive); in experiment [4] (setting [8]), 27% (inactive); in experiment [4] (at 50.0 µM), 13.7% (inactive). For the same compound, the growth inhibition is 0% (inactive) in experiment [5] (setting [7]); 20% (inactive) in experiment [5] (setting [8]); 31.6% (inactive) in experiment [5] (at 50.0 µM); 0% (inactive) in experiment [6] (setting [7]); 39% (inactive) in experiment [6] (setting [8]); 78.5% (active) in experiment [6] (at 50.0 µM).
Consider `O=[N+]([O-])/C(Cl)=C(\Sc1ccccc1)C(Cl)=C(Cl)Cl`, for which the growth inhibition in experiment [1] (setting [7]) was 100% (active); in experiment [1] (setting [8]), 99% (active); in experiment [1] (at 50.0 µM), 89.8% (active); in experiment [2] (setting [7]), 100% (active); in experiment [2] (setting [8]), 100% (active); in experiment [2] (at 50.0 µM), 93.4% (active). Further, the growth inhibition is 99% (active) in experiment [3] (setting [7]); 99% (active) in experiment [3] (setting [8]); 90.6% (active) in experiment [3] (at 50.0 µM); 99% (active) in experiment [4] (setting [7]); 99% (active) in experiment [4] (setting [8]); 91.9% (active) in experiment [4] (at 50.0 µM). The growth inhibition in experiment [5] (setting [7]) was 99% (active); in experiment [5] (setting [8]), 99% (active); in experiment [5] (at 50.0 µM), 91.8% (active); in experiment [6] (setting [7]) it was 100% (active); in experiment [6] (setting [8]) it was 99% (active); in experiment [6] (at 50.0 µM), 86.8% (active).
For `NC1=NOC(=O)C1Cc1ccccc1` (configuration not stated), the growth inhibition in experiment [1] (setting [7]) is -2% (inactive); in experiment [1] (setting [8]), -1% (inactive); in experiment [1] (at 50.0 µM), 2.3% (inactive); in experiment [2] (setting [7]) it was 0% (inactive); in experiment [2] (setting [8]), -4% (inactive); in experiment [2] (at 50.0 µM), 8% (inactive). Moreover, the growth inhibition in experiment [3] (setting [7]) was -1% (inactive); in experiment [3] (setting [8]), -2% (inactive); in experiment [3] (at 50.0 µM), 1.8% (inactive); in experiment [4] (setting [7]), -7% (inactive); in experiment [4] (setting [8]) it was -4% (inactive); in experiment [4] (at 50.0 µM), 76.8% (active). Further, the growth inhibition in experiment [5] (setting [7]) is 2% (inactive); in experiment [5] (setting [8]) it was -3% (inactive); in experiment [5] (at 50.0 µM) it was -6.95% (inactive); in experiment [6] (setting [7]) it was -2% (inactive); in experiment [6] (setting [8]) it was -2% (inactive); in experiment [6] (at 50.0 µM) it was 15.6% (inactive).
Consider `Clc1ccc(C(CCOc2ccccc2Br)Cn2ccnc2)c(Cl)c1` (configuration not stated), for which the growth inhibition in experiment [1] (setting [7]) is 89% (active); in experiment [1] (setting [8]), 98% (active); in experiment [1] (at 50.0 µM), 99.7% (active); in experiment [2] (setting [7]) it was 75% (active); in experiment [2] (setting [8]), 99% (active); in experiment [2] (at 50.0 µM), 99.7% (active). Also, the growth inhibition in experiment [3] (setting [7]) was 82% (active); in experiment [3] (setting [8]), 99% (active); in experiment [3] (at 50.0 µM), 99.7% (active); in experiment [4] (setting [7]), 68% (inactive); in experiment [4] (setting [8]) it was 99% (active); in experiment [4] (at 50.0 µM), 97% (active). The growth inhibition in experiment [5] (setting [7]) was 89% (active); in experiment [5] (setting [8]), 99% (active); in experiment [5] (at 50.0 µM) it was 99.7% (active); in experiment [6] (setting [7]), 79% (active); in experiment [6] (setting [8]), 99% (active); in experiment [6] (at 50.0 µM), 95.3% (active).
On to `CCCn1c2ccccc2c2ccc3c(c21)C(=O)C=CC3=O`, for which the growth inhibition in experiment [1] (setting [7]) was 31% (inactive); in experiment [1] (setting [8]), 69% (inactive); in experiment [1] (at 50.0 µM), 67.8% (inactive); in experiment [2] (setting [7]) it was 27% (inactive); in experiment [2] (setting [8]) it was 80% (active); in experiment [2] (at 50.0 µM) it was 61.9% (inactive). For the same compound, the growth inhibition in experiment [3] (setting [7]) is 37% (inactive); in experiment [3] (setting [8]), 73% (active); in experiment [3] (at 50.0 µM), 70.7% (active); in experiment [4] (setting [7]), 18% (inactive); in experiment [4] (setting [8]), 35% (inactive); in experiment [4] (at 50.0 µM) it was 56.3% (inactive). The growth inhibition is 37% (inactive) in experiment [5] (setting [7]); 80% (active) in experiment [5] (setting [8]); 65% (inactive) in experiment [5] (at 50.0 µM); 42% (inactive) in experiment [6] (setting [7]); 77% (active) in experiment [6] (setting [8]); 62.7% (inactive) in experiment [6] (at 50.0 µM).
Consider `Cc1nc(N)sc1N=Nc1ccc(Cl)cc1Cl`, for which the growth inhibition is 4% (inactive) in experiment [1] (setting [7]); 90% (active) in experiment [1] (setting [8]); 82.5% (active) in experiment [1] (at 50.0 µM); 1% (inactive) in experiment [2] (setting [7]); 90% (active) in experiment [2] (setting [8]); 76.4% (active) in experiment [2] (at 50.0 µM). Moreover, the growth inhibition in experiment [3] (setting [7]) is 4% (inactive); in experiment [3] (setting [8]), 94% (active); in experiment [3] (at 50.0 µM), 84.2% (active); in experiment [4] (setting [7]), 2% (inactive); in experiment [4] (setting [8]), 48% (inactive); in experiment [4] (at 50.0 µM), 84.3% (active). Further, the growth inhibition in experiment [5] (setting [7]) was 1% (inactive); in experiment [5] (setting [8]) it was 55% (inactive); in experiment [5] (at 50.0 µM), 81.7% (active); in experiment [6] (setting [7]) it was 16% (inactive); in experiment [6] (setting [8]), 97% (active); in experiment [6] (at 50.0 µM), 93.4% (active).
`O/N=C(/CCc1ccccc1)c1ccccc1`: the growth inhibition is 7% (inactive) in experiment [1] (setting [7]); 84% (active) in experiment [1] (setting [8]); 97.1% (active) in experiment [1] (at 50.0 µM); 2% (inactive) in experiment [2] (setting [7]); 70% (active) in experiment [2] (setting [8]); 97% (active) in experiment [2] (at 50.0 µM). Besides, the growth inhibition was 5% (inactive) in experiment [3] (setting [7]); 76% (active) in experiment [3] (setting [8]); 97.2% (active) in experiment [3] (at 50.0 µM); -2% (inactive) in experiment [4] (setting [7]); 56% (inactive) in experiment [4] (setting [8]); 93.2% (active) in experiment [4] (at 50.0 µM). For the same compound, the growth inhibition in experiment [5] (setting [7]) was -2% (inactive); in experiment [5] (setting [8]) it was 71% (active); in experiment [5] (at 50.0 µM), 95.7% (active); in experiment [6] (setting [7]), 2% (inactive); in experiment [6] (setting [8]), 71% (active); in experiment [6] (at 50.0 µM), 97.2% (active).
